PubChem BioAssay (NCI)
Compounds without any hit were thinned out: in the full panel of roughly 83,000, 20% have a hit.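 The test compound was applied at a single concentration to cells in 96-well plates for 48 hours, and percent growth was recorded.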 The source made the active and inactive calls. How the source made its calls: active means growth percent below 10; inactive means the rest.

System: MDA-MB-468 breast
Test: NCI-60 one-dose screen, 48 h (100 = growth as untreated, 0 = no growth, -100 = all killed)
Conditions: 10 µM unless noted

Row | Structure (SMILES) | growth
1 | COc1ccc(-c2ccnc3c(C#N)c(Nc4ccccc4)nn23)cc1OC | 79.4% (inactive)
2 | O=C(CSc1nnc(-c2ccc(Cl)cc2)n1-c1ccccc1)Nc1cccc(F)c1 | 17.2% (inactive)
3 | COc1cc(/C=C2\CCC/C(=C\c3cc(CN4CCCCC4)c(O)c(OC)c3)C2=O)cc(CN2CCCCC2)c1O | 80.4% (inactive)
4 | Cc1nnc2c(Cc3ccccc3)nc3ccccc3n12 | 89.6% (inactive)
5 | O=C(NCCN1CCCCC1)n1cc(-c2ccncc2)c(-c2ccc(Cl)c(O)c2)n1 | 83.8% (inactive)
6 | CN1C(=O)N(C)C2Nn3c(s/c(=C\c4ccccn4)c3=O)=NC21 (stereo not given) | 95.6% (inactive)
7 | O=[N+]([O-])c1ccc(NS(=O)(=O)c2cc(Cl)ccc2Cl)c2ccccc12 | 23.6% (inactive)
8 | Nc1nc(N)c2cc(CNc3ccc(Cl)c(Cl)c3)ccc2n1 | -75.3% (active)
9 | c1ccc(Cc2cccc[n+]2C(c2ccccc2)c2ccccc2)cc1 | -6.43% (active)
10 | c1ccc(C2=Nc3ccccc3SC2)cc1 | 122% (inactive)
11 | COc1ccc2c(c1)c(-c1noc(-c3cn(C)c4ncc(F)cc34)n1)cn2C | 73.5% (inactive)
12 | Nc1ccc2c(c1Br)Cc1ccccc1-2 | 111% (inactive)
13 | COC(=O)[C@@H](Cc1c[nH]c2ccccc12)NC[C@@H](O)CN1C(=O)/C(=C\c2cc(OC)c(OC)c(OC)c2)c2ccccc21 | 37.9% (inactive)
14 | CNS(=O)(=O)Oc1ccc(-c2ccc3occc3c2)cc1 | 91.7% (inactive)
15 | COc1ccc(-c2cc(-c3cccc4ccccc34)n3c(n2)nc2ccccc23)cc1 | 52.4% (inactive)
